Assay outcomes: PubChem, SRMLSC
Hits are enriched below; roughly 6.3% of the tested compounds scored in any of these assays.
Spn MK inh: S. pneumoniae MK inhibitors, primary screen, biochemical, PK/LDH-coupled NADH absorbance | mevalonate kinase [Streptococcus pneumoniae D39] | purified MK, PK/LDH-coupled NADH absorbance 340 nm | inhibition, % at 10 µM | actives 0.48% (n = 65,000) | AID 555, 2006;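 active = ranked among the strongest by inhibition in the single 10 µM screen, a fixed top-ranked set picked for dose follow-up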
Autofluor 339: intrinsic fluorescence of library compounds, ex339/em460 – biochemical, MLSMR library, data from DPM-DC assay, artefact control, profiling panel | compound autofluorescence, ex339/em460 nm, NADH buffer; active compounds read high; 1 = no-compound wells, NADH background | fluorescence fold increase at 10 µM | actives 5.5% (n = 65,000);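 active = at 10 µM, mean starting fluorescence two-fold or more over control wells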;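 also: signal is the first read of a kinetic run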
A340 absorber: compound light absorbance at 340 nm, profiling panel, artefact control, biochemical, MLSMR library, data from PS, PMK, MK assays; 65,000 tested, under 10 active; fold change at 10 µM; compound absorbance at 340 nm, fold over control;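 active = at 10 µM dose, initial 340 nm absorbance at least 2 fold that of control wells; inactive = change under 2 fold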;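 also: initial absorbance extrapolated from kinetic A340 decline of NADH oxidation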
NADH enzymes: inhibitors of PK/LDH coupling enzymes, profiling panel, artefact control, biochemical, MLSMR library; coupled PK/LDH NADH assays, four targets; actives 0.02% (n = 65,000); IC50, µM (top dose mostly 10 µM);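 active = single-dose screening hits from any of four coupled enzyme assays that gave an IC50 when retested across doses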;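 also: the DPM-DC format reads NADH fluorescence rather than 340 nm absorbance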
Spn PMK inh: S. pneumoniae PMK inhibitors, primary screen, biochemical, mevalonate pathway, pilot trial included; phosphomevalonate kinase (Streptococcus pneumoniae D39); purified PMK, PK/LDH-coupled NADH absorbance 340 nm; inhibition, % at 10 µM; actives 0.49% (n = 65,000);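 active = top-ranked compounds by inhibition in the single 10 µM screen, taking a fixed number of the strongest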
Spn DPM-DC inh: S. pneumoniae DPM-DC inhibitors, primary screen, biochemical, PK/LDH-coupled NADH fluorescence; AID 556, 2006; actives 0.49% (n = 65,000); diphosphomevalonate decarboxylase (Streptococcus pneumoniae D39); calls only at 10 µM; purified DPM-DC;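 active = the 320 compounds with the highest percent inhibition in the single-dose primary screen, excluding strongly autofluorescent ones, cut at about 32% in these data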;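 also: kinetic rate of NADH fluorescence loss reporting ADP formed by the decarboxylase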
Of the large screens only hits and unclear results are named; the others gave an inactive call.

Cc1cc(N2CCN(C)CC2)nc2ccc(NC(=O)c3ccc(Br)o3)cc12	none
CCCCc1ccc(NC(=O)N[C@H](C(=O)O)C(C)C)cc1	none
Clc1ccc2nc(NC3=NCN(CCN4CCOCC4)CN3)nc(-c3ccccc3)c2c1	Autofluor 339 2.23
COc1ccc(-n2c(Cn3c(=O)sc4ccccc43)nnc2SC)cc1	none
C[C@@H]1C[C@H](O)c2cc(Cl)ccc2N1	none
O=C(Nc1nccs1)C1CCCN1S(=O)(=O)c1ccc(F)cc1 (stereo not given)	none
CCOC(=O)c1cn(CC)c2cc(N3CCSCC3)c(F)cc2c1=O	Autofluor 339 2.9
COc1cc(=O)n(C)c2cc(N(C)C)ccc12	Autofluor 339 4 (not shown: Spn DPM-DC inh)
CCc1n[nH]c(=O)n1Cn1c(CC)n[nH]c1=O	none
COC(=O)c1nonc1NCn1nnc2ccccc21	Spn PMK inh 29
CCOC(=O)c1nc(N2CCN(C(=O)OCC)CC2)c2c3c(sc2n1)CCCC3	Autofluor 339 3.7 (not shown: Spn DPM-DC inh)
Cc1cc(C)n(-c2ncnc3sc4c(c23)CCCC4)n1	Autofluor 339 2.32
Cc1ccc(-c2nc3ccccc3o2)cc1NC(=O)c1ccc2c(c1)OCO2	none
Cc1cc(NCc2ccco2)nc2cc(O)ccc12	Autofluor 339 2.1 (not shown: Spn DPM-DC inh)
COC(=O)CC1C(=O)NCCN1C(=O)Nc1ccccc1 (stereo not given)	none
CCc1ccc(S(=O)(=O)NCc2cn3ccsc3n2)s1	Spn DPM-DC inh active
CCOc1ccc(S(=O)(=O)Nc2nc3ccccc3nc2N2CCN(C)CC2)cc1	none
CCCCC(=O)Nc1cccc2c1C(=O)N(c1ccccc1)C2=O	none
CCSc1nc2c(c(=O)[nH]1)C(c1ccccn1)C1=C(CC(C)(C)CC1=O)N2 (stereo not given)	Autofluor 339 2.2 (not shown: Spn DPM-DC inh)
COC(=O)c1nc(NC(=O)C(C)C)n[nH]1	none
COC(=O)c1ccc2[nH]c(C)cc(=O)c2c1	Autofluor 339 2.3 (not shown: Spn DPM-DC inh)
O=S(=O)(NCCSc1nnc(-c2ccco2)n1-c1ccccc1)c1ccccc1	none
Cn1c(=O)c2c(ncn2CC(O)CNc2ccc(Cl)cc2)n(C)c1=O (stereo not given)	none
Cc1c(Cl)cccc1-n1nnnc1-c1cccs1	none
COCCCNC(=O)c1ccc(N2CCCC2)c(NS(=O)(=O)c2ccc(C)cc2)c1	Spn PMK inh 25
CC(=O)Oc1cc2oc(=O)c3c(c2cc1Cl)CCC3	Autofluor 339 4.9 (not shown: Spn DPM-DC inh)
O=S(=O)(Nc1cccc2ccccc12)N1CCCC1	Autofluor 339 2.5
COC(=O)c1ccccc1NC(=O)Nc1cc(C)cc(C)n1	none
O=C(CN(CCO)c1ccccc1)NC12CC3CC(CC(C3)C1)C2	none
O=C(NCCN1CCOCC1)c1cc2c(=O)n3ccccc3nc2n1Cc1ccccc1	Autofluor 339 3.9 (not shown: Spn DPM-DC inh)
COC(=O)COc1ccc2occ(C(C)=O)c2c1	none
O=C(c1ccccc1)N1CCN(CC#CC2(O)CCCCC2)CC1	none
CCc1cc2c(NCCN3CCCCC3)ncnc2s1	none
CCOC(=O)c1cnn(CC2CCCCC2)c1N	none
O=C(Cn1cnc2c(nnn2Cc2ccccc2)c1=O)c1ccccc1	none
Cc1ccc2nc(-c3ccc(NC(=O)c4ccco4)cc3)[nH]c2c1	none
O=C(Cn1ncc2c(=O)oc3ccccc3c21)NC1CC1	none
CCCn1c(=N)c(C(=O)NCC2CCCO2)cc2c(=O)n3cccc(C)c3nc21 (stereo not given)	Autofluor 339 3.7 (not shown: Spn DPM-DC inh)
COc1ccc2[nH]c(=O)c(CN(C)C(=O)C3CCCCC3)cc2c1	Autofluor 339 3.46 (not shown: Spn DPM-DC inh)
O=C(CCc1nc(-c2ccccc2F)no1)NCCN1CCc2ccccc2C1	Spn DPM-DC inh active
CCn1cc(C(=O)N=c2sc3ccccc3n2C)c(=O)c2ccc(C)nc21	none
COc1ccc2cc(C(=O)NCc3ccco3)c(=Nc3ccc(C(=O)O)cc3)oc2c1	none
CCOC(=O)CCCOC(=O)c1ccc(S(=O)(=O)N(C)C)cc1	none
COc1c(F)c(F)c(C(=O)Nc2ccc3oc(-c4ccncc4)nc3c2)c(F)c1F	none
Cc1sc2c(c1C)CN(C1CC(C)(C)NC(C)(C)C1)CN2C(=O)c1ccco1	none
Nc1ccc2nc(-c3ccc(Cl)cc3)[nH]c2c1	Autofluor 339 2.1 (not shown: Spn DPM-DC inh)
N#Cc1nc(-c2ccc(F)cc2)oc1NCCN1CCOCC1	Autofluor 339 2.1 (not shown: Spn DPM-DC inh)
N=c1c(C(=O)NCc2ccc(F)cc2)cc2c(=O)n3ccccc3nc2n1CCCN1CCOCC1	Autofluor 339 3 (not shown: Spn DPM-DC inh)
Oc1cccc(/C=N/c2c(-c3ccco3)nc3ccccn23)c1	Autofluor 339 2.1 (not shown: Spn DPM-DC inh)
CCN1CCN(Cc2c(O)ccc3c(=O)c(-c4ccc(OC)c(OC)c4)c(C)oc23)CC1	Autofluor 339 3.9 (not shown: Spn DPM-DC inh)
CCc1nc(NCC(C)C)c(C#N)c2c1COC(C)(C)C2	Autofluor 339 2.1 (not shown: Spn DPM-DC inh)
COc1ccc(-c2nc3cccc(C)n3c2NCc2ccco2)cc1OC	Autofluor 339 5.1 (not shown: Spn DPM-DC inh)
COc1ccc(C2C(C#N)=C(C)NC3=C2C(=O)CC(C)(C)C3)c(OC)c1 (stereo not given)	none (not shown: Spn DPM-DC inh)
CCn1c(SCC(=O)C(C)(C)C)nnc1-c1cccnc1	none
COc1ccccc1OCC(=O)Nc1cccc(-c2nc3ccccc3o2)c1	none
COc1ccc(N2CC(O)=C(c3nc4ccccc4s3)C2=N)c(OC)c1	none
O=C(COC(=O)COc1ccc(Nc2ccccc2)cc1)NCc1ccco1	none
COC(=O)c1c(C)nc(C)c2c(=O)oc3ccccc3c12	none
O=C(CCn1cccc1)N1CCc2ccccc21	none
Cc1cc(=O)n2nc(N3CCCC3C(=O)NCc3ccccn3)sc2n1 (stereo not given)	none
Cc1c(C(=O)Nc2ccc3oc(-c4cccnc4)nc3c2)oc2ccccc12	Autofluor 339 3.81 (not shown: Spn DPM-DC inh)
CCOC(=O)C1=C(N)OC2=C(C(=O)CC(C)(C)C2)C1C1CCCCC1 (stereo not given)	none
Cc1ccc2oc(=O)c3cnn(CC(=O)NC4CCN(Cc5ccccc5)CC4)c3c2c1	Spn DPM-DC inh active
Cc1ccc2[nH]c3c(=O)n(CCN4CCNCC4)cnc3c2c1	Autofluor 339 3.1
COC(=O)c1c(N2C(=O)CCC2=O)sc2c1CCCC2	none
CCN(CC)CCOC(=O)c1ccc(N=CC2=C(O)CC(C)(C)CC2=O)cc1	Spn DPM-DC inh active
